Screening data: PubChem, National Center for Advancing Translational Sciences (NCATS)
The list is not random: actives were taken first. Their share in the collection is about 19%.
DT40 TDP1 CPT – growth inhibition of DT40 Tdp1-/-;hTDP1 cells with camptothecin (screen for TDP1 inhibitors); chicken DT40 Tdp1-/-;hTDP1 cells + 20 nM CPT, ATP luminescence, 48 h; Potency, µM (top dose mostly 46.2 µM), for the others: at the top dose activity change, negative = growth inhibition, usual class: inhibitors; 420,000 tested, 12% active; AID 686979; note: potency is the fitted concentration of half-maximal effect; % is set by controls: 0 for no effect and ±100 for the full control effect; nearly all actives have a fitted effect of over 55% in size
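Chicken DT40 Tdp1-/- cells complemented with human TDP1, 400 cells/well, exposed to compounds plus 20 nM camptothecin for at least 48 h at 37 C; viability read as ATP content by CellTiter-Glo luminescence.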
MCF10A rerep – DNA re-replication induction in MCF 10a cells. Potency, µM (highest dose often 46.1 µM), for inactives: at the highest dose activity, positive = re-replication, hits mostly activators. MCF 10A DNA re-replication, Hoechst nuclear intensity, 48 h. AID 624296. 350,000 tested, 2.9% active; note: potency is the fitted concentration of half-maximal effect; % of control where 0% means no effect; nearly all actives have a fitted effect of over 50% in size
SW480 rerep – inducers of DNA re-replication in SW480 colon cancer cells; SW480 DNA re-replication, Hoechst DNA content imaging, 48 h; Potency, µM (titrated, usually from 46.1 µM), inactives show at the top dose re-replication activation, hits mostly activators; 340,000 tested, 1.8% active; note: potency is the fitted concentration of half-maximal effect; % of control where 0% means no effect; nearly all actives have a fitted effect of over 55% in size
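Per well, 250 cells were exposed to pinned compound for 48 hr. Nuclear DNA was visualised with Hoechst (40 min, 37 C) and total object intensity recorded by fluorescence scanning.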
TDP1 cell noCPT – qHTS for Inhibitors of human tyrosyl-DNA phosphodiesterase 1 (TDP1): qHTS in cells in absence of CPT. DT40 Tdp1-/- hTDP1 cells, no CPT, ATP luminescence, 48 h. Potency, µM (top dose mostly 46.2 µM), without a hit: top-dose activity change, negative = growth inhibition, usual class: inhibitors. 420,000 tested, 15% active. AID 686978, 2013; note: potency is the fitted concentration of half-maximal effect; % is set by controls: 0 for no effect and ±100 for the full control effect; nearly all actives have a fitted effect of over 55% in size
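Growth of hTDP1-complemented DT40 Tdp1-knockout cells is measured by ATP luminescence after at least 48 hr compound exposure at 37 °C, with DMSO substituting for the 20 nM CPT used in the parallel screen.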
BCR signal inh – chronic active BCR signaling inhibition. ABC-DLBCL IkBa-CBG/CBR reporter, luminescence ratio, 4 h. Potency, µM (top dose mostly 46.1 µM), without a hit: top-dose activity change, negative = inhibition, hits mostly inhibitors. 340,000 tested, 0.05% active; active = well fitted inhibition curve with a large enough effect in the signal ratio, with a control signal flat, not every such curve was filed as active; inconclusive = small, poorly fitted or top-dose-only effect, or effect the other way, or a change in a side signal; the % refers to the signal ratio;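 note: potency is the fitted concentration of half-maximal effect; plate controls were basal doxycycline-induced cells for no effect and cells given 10 µM MG132 for full effect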
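TMD8 human ABC-DLBCL cells with doxycycline-inducible IκBα–green luciferase fusion and unfused red luciferase, in 0.5% FBS medium; compounds up to 46 uM, 4 h at 37C. Green/red luminescence ratio, filter-overlap corrected, fitted to concentration-response curves.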
IL-1B inflam inh – inflammasome signaling inhibition, IL-1 beta readout; activity change, % at 57.5 µM; 360,000 tested, 4.7% active; THP-1 LPS/ATP IL-1B secretion, AlphaLISA, 16 h; active compounds read low; AID 743279; in the data active = activity change below about -50%; inconclusive = mostly about -30% to -49%; note: % is set by controls: 0 for no effect and ±100 for the full control effect
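THP-1 cells pretreated 1 hr with compounds (up to 57.5 uM final), then stimulated with LPS (250 ng/mL final) plus ATP (1.25 mM final); secreted IL-1B measured by AlphaLISA after 16 hr, decreased signal indicating inhibition.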
Active calls of the source: *; ? = inconclusive; . = no result given; ! = not confirmed by another sample; [ ] = remark or other dose. Unless noted, calls come from the whole dose curve; as a rule, active = well fitted curve in the direction sought with a large enough effect; inconclusive = small, poorly fitted or top-dose-only effect, or another doubt; inactive = no such curve, though single readings can be large; an effect the other way counts as inactive or inconclusive.

SMILES | DT40 TDP1 CPT | MCF10A rerep | SW480 rerep | TDP1 cell noCPT | BCR signal inh | IL-1B inflam inh
COc1ccc(C(=O)Nc2ccc(S(=O)(=O)N3CCOCC3)cc2)cc1[N+](=O)[O-] | -1.0% | 4.61µM* | -14.4% | 6.5% | -19.9% | ?
Cc1ccc(COC(=O)NCc2cccnc2)cc1 | -1.7% | 1.4% | 16.9% | 6.8% | 5.8% | 40.9
CC1CN(S(=O)(=O)c2cccc(C(=O)NCC(c3cccs3)N3CCOCC3)c2)CC(C)O1 (configuration not stated) | -16.9% | -5.6% | ? | -7.9% | . | 38.6
O=c1cc(-c2ccccc2)n2c(SCc3ccc(F)cc3)nnc2[nH]1 | 14.5% | . | . | 9.0% | 3.2% | .
CCN1C(=O)[C@H]2[C@H]3CN=C(SCc4ccc(Cl)cc4)N3[C@@](Cc3ccccc3)(C(=O)OC)[C@H]2C1=O | ? | ? | ? | 11.6µM* | ? | -18.1
CCn1c(C)cs/c1=N\C(=S)Nc1ccccc1C | ? | -1.4% | . | ? | ? | -2.0
Cc1ccc2ncnc(Nc3cccc([N+](=O)[O-])c3)c2c1 | 23.1µM* | ? | -2.4% | ? | 0.5% | -5.1
COc1ccc(N2CCN(C(=O)CCn3c(=O)[nH]c4cc(OC)c(OC)cc4c3=O)CC2)cc1 | -1.2% | . | . | -10.2% | . | .
COc1ccc(S(=O)(=O)N2CCN(CC(=O)N3CCc4ccccc4C3)CC2)cc1OC | -28.9% | 12.2% | 2.2% | ? | -1.0% | -12.9
CCCCCCn1nc(C(=O)Nc2nc3c(s2)CCCC3)c2ccccc2c1=O | 14.6µM* | ? | -5.3% | ? | ? | 19.7
COc1cc2c(C(=O)N(C)c3cccc(C(F)(F)F)c3)cn(CC(C)C)c(=O)c2cc1OC | 13µM* | . | . | 18.4µM* | . | .
O=C(Nc1cccnc1)c1ccc(COc2ccccc2Br)cc1 | ? | 6.4% | ? | ? | ? | -66.9*
CCCn1c(O)c(/C=C2\C=NN=C2c2ccccc2)sc1=S | -9.7% | 9.2µM* | 8.9% | -29.3% | ? | ?
CC(C)COc1ccc(C(=O)N(CC(=O)Nc2ccccc2C(F)(F)F)Cc2ccco2)cc1 | ? | ? | 2.6% | ? | 3.1% | -72.1*
OC[C@H]1O[C@@H](n2cnc3c(NCc4ccccc4)ncnc32)[C@H](O)[C@@H]1O | 2.66µM* | . | . | 1.88µM* | . | .
COc1ccc(NC(=O)Nc2cccc(OC)c2)cc1 | -15.8% | 1.4% | -1.0% | -0.9% | . | -75.4*
Cc1cc(Sc2nnc(/N=C/N(C)C)s2)c2ccccc2n1 | 5.8µM* | 9.2µM* | ? | 7.31µM* | ? | -88.8*
O=C(OCCc1cc2ccccc2c(=O)o1)c1ccco1 | -7.2% | ? | -5.1% | -3.7% | ? | 16.9
O=C(Nc1ccccc1N1CCN(C(=O)c2ccccc2)CC1)c1cc(Br)ccc1Cl | 18.4µM* | -186.7%[0.0737 µM] | ? | 23.1µM* | ? | -28.7
O=C1CC(c2nc(-c3cccc(Cl)c3)no2)CN1c1ccc2c(c1)OCCO2 (configuration not stated) | -12.5% | . | . | -8.7% | . | .
O=S(=O)(Nc1ccc(-c2ccc3nncn3n2)cc1)c1cccc(F)c1 | -24.6% | 14.7% | -7.8% | -17.8% | 5.0% | 5.7
CC1=CC(C)(C)N(C(=O)c2ccccc2)c2ccc(C)cc21 | 14.6µM* | 20.2% | 23.1% | 23.1µM* | 7.4% | 37.9
COc1ccc(C)cc1Nc1n[n+](-c2ccccc2)c(-c2ccc(OC)c(OC)c2OC)s1 | 16.4µM* | -17.3% | 0.3% | 18.4µM* | -18.4% | 58.6
COc1ccc2c(c1)c1c(c(=O)n(-c3ccccc3C)c(=O)n1CC(=O)NCc1ccc(C)cc1)n2C | 20.6µM* | . | . | 13µM* | . | .
Cc1cccc(NC(=O)C[n+]2ccc(N(C)C)cc2)c1 | 14.6µM* | ? | 2.7% | ? | 6.0% | 0.0
SMILES | DT40 TDP1 CPT | MCF10A rerep | SW480 rerep | TDP1 cell noCPT | BCR signal inh | IL-1B inflam inh
CC1=C(C(=O)N(C(C)C)C(C)C)CC(CC(=O)NCc2ccco2)C(=O)N1Cc1ccccc1 (configuration not stated) | ? | . | . | ? | . | -8.9
CC(=O)c1ccc(-c2ccc([C@H]3[C@@H]4C=CCC[C@@]4(C)C(=O)N3Cc3ccccc3)c(F)c2)cc1 | 20.6µM* | ? | -7.4%[9.22 µM] | 16.4µM* | ? | -7.0
CCOc1ccc(C2c3c(oc4cc(C)c(C)cc4c3=O)C(=O)N2c2ccccn2)cc1 (configuration not stated) | 14.9% | . | . | -1.6% | . | .
CC(=O)Nc1c(C)nn(-c2ccccc2)c1N1CCC(C(=O)NCc2cccc(F)c2)CC1 | -11.1% | . | . | -20.2% | . | .
C[C@]12CCC(=O)C=C1CC[C@@H]1[C@H]2[C@@H](O)C[C@@]2(C)[C@H]1CC[C@]2(O)C(=O)CO | . | 5.5% | -2.6% | . | . | .
COc1ccccc1N1CCN(/N=C(\C)c2ccccc2O)CC1 | -17.2% | -0.2% | 0.6% | ? | 8.6% | 5.4
COc1cccc(C2c3[nH]c4ccccc4c3C[C@H]3C(=O)N(c4ccccc4C(=O)N4CCCC4C(=O)O)C(=O)N23)c1 (some centres not stated) | 2.7% | 11.3% | -12.1% | -3.7% | -7.3% | 2.0
OC1c2cc(Cl)cc(Cl)c2N=C2CCCN21 (configuration not stated) | 1.8% | . | . | -1.3% | . | 41.0
COc1ccc(-n2c(=O)c(-c3ccc(Cl)cc3)nc3cnc(N4CCNCC4)nc32)cc1 | 5.17µM* | . | . | 11.6µM* | . | .
CCOC(=O)CCCNC(=O)CN1C(=O)NC(c2ccccc2)(c2ccccc2)C1=O | 1.5% | 4.3% | -4.7% | -9.4% | -7.3% | -9.7
COc1ccc(Nc2c3c(nc4ccccc24)CCC3)cc1Cl | 11.6µM* | . | . | 18.4µM* | . | .
CCOC(=O)c1nc(N2CCN(c3ccc(F)cc3)CC2)c2c(C)noc2n1 | -23.3% | . | . | -13.4% | . | .
CCNC(=O)C1(C)CCN(C(=O)c2ccc(-c3ccccc3)cc2)C1 (configuration not stated) | 16.4µM* | . | . | ? | . | 19.8
